Experimental findings from PubChem BioAssay (Tox21) are described below.

Unmarked numbers belong to inactive results. Inconclusive results are not listed. Activity calls are given as the source filed them. Unless noted, calls follow the shape of the dose curve; as a rule, active = well fitted curve in the direction sought with a large enough effect in the repeat runs; inconclusive = weak or mixed curves; inactive = no such curve, though single readings can be large; an effect the other way counts as inactive or inconclusive.

Experiment [1] is described as follows: qHTS assay for small molecules that induce genotoxicity in human embryonic kidney cells expressing luciferase-tagged ATAD5 (AID 651632). Also: nearly all actives have a fitted effect of over 15% in size. In short, it runs like this: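 Reporter cells (HEK293T) express luciferase-tagged ATAD5, a protein that accumulates after DNA damage. Treat 16 hr at 37C/5% CO2, add Amplite, wait 30 min at RT, and read luminescence.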
Experiment [2] can be described thus: qHTS assay for small molecules that induce genotoxicity in human embryonic kidney cells expressing luciferase-tagged ATAD5 - cell viability (AID 651634; calls by dose curve; also: nearly all actives have a fitted effect of over 25% in size). In short, it runs like this:
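Seeding of 2,000 HEK293T ATAD5-luciferase cells per well preceded pin-tool compound transfer. Plates sat 15.5 hr at 37C under 5% CO2, then fluorescence was read after 30 min with CellTiter-Fluor.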

The nature of experiment [3]: qHTS assay for small molecule disruptors of the mitochondrial membrane potential (AID 720635). Also: potency is read from the fitted curve at half-maximal effect. In short, it runs like this:
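Mitochondrial membrane potential tracked with Mito-MPS dye, red aggregates (ex 540/em 590 nm) against green monomers (ex 490/em 535 nm). Compound treatment 1 hr at 37C, dye 30 min in HepG2.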

A short description of experiment [4]: qHTS assay to test for compound auto fluorescence at 590 nm (red) in HepG2 cells (AID 720674). In short, it runs like this:
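Red autofluorescence (Ex/Em 540/590 nm, Rose Bengal sodium equivalents) was measured in HepG2 cells, 2,000 per well in MEM plus 10% FBS, plated overnight at 37 C. Readings were taken 1 hr after adding 23 nL compound or DMSO, at 37 C and 5% CO2.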

Experiment [5] is described as follows: qHTS assay to test for compound auto fluorescence at 460 nm (blue) in HEK293 cells (AID 720678). In short, it runs like this: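 Measured: blue fluorescence (Ex 405/Em 460 nm) of compound-treated HEK293 cells, incubated overnight at 37C with 5% CO2 and scaled to triamterene equivalents.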
Experiment [6] in a line: qHTS assay to test for compound auto fluorescence at 590 nm (red) in HEK293 cells (AID 720679). In short, it runs like this:
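Using HEK293 cells at 2,000 per well, the screen added 23 nL of each compound after cell attachment and incubated overnight (37C, 5% CO2). The plate reader then captured red-label fluorescence, Ex/Em 540/590nm.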

Experiment [7] is described as follows: qHTS assay to test for compound auto fluorescence at 535 nm (green) in HEK293 cells (AID 720680).
Experiment [8] is described as follows: qHTS assay to test for compound auto fluorescence at 460 nm (blue) in HEK293 cell free culture (AID 720681). In short, it runs like this:
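Blue fluorescence (Ex 405/Em 460 nm, triamterene-equivalent) was read immediately after pin transfer of compound or DMSO into medium (DMEM, 10% FBS) without cells.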

Experiment [9] in a line: qHTS assay to test for compound auto fluorescence at 535 nm (green) in HEK293 cell free culture (AID 720682). In short, it runs like this: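 No cells present: wells hold DMEM supplemented with 10% FBS, into which compound or vehicle is pinned. Green emission is then recorded (485 nm excitation, 535 nm emission) and scaled to fluorescein.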
The nature of experiment [10]: qHTS assay to test for compound auto fluorescence at 590 nm (red) in HEK293 cell free culture (AID 720683). In short, it runs like this: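 Red-channel autofluorescence of compounds in culture medium (DMEM, 10% FBS), no cells, measured at 540/590 nm. Rose Bengal sodium is the reference fluorophore for equivalence.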
Experiment [11] in a line: qHTS assay to test for compound auto fluorescence at 590 nm (red) in HepG2 cell free culture (AID 720684). In short, it runs like this:
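Plate contents were MEM with 10% FBS plus test compound or DMSO, no cells. Fluorescence was recorded with 540 nm excitation and 590 nm emission.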

Experiment [12] in a line: qHTS assay to test for compound auto fluorescence at 460 nm (blue) in HepG2 cell free culture (AID 720685). In short, it runs like this: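 Compound (23 nL) or DMSO pinned into cell-free MEM with 10% FBS; blue fluorescence read at 405/460 nm excitation/emission, expressed as auto-fluorescence equivalency to triamterene.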
Experiment [13] in a line: qHTS assay to test for compound auto fluorescence at 535 nm (green) in HepG2 cell free culture (AID 720686).
Experiment [14] can be described thus: qHTS assay to test for compound auto fluorescence at 460 nm (blue) in HepG2 cells (AID 720687). In short, it runs like this:
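Blue-channel autofluorescence (Ex/Em 405/460 nm, triamterene-equivalent) was measured after 1 hr compound exposure at 37 C, 5% CO2. Cells were HepG2, plated overnight at 37 C in MEM plus 10% FBS.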

In experiment [15] the target is Glucocorticoid receptor (Homo sapiens) (UniProt P04150). Briefly: qHTS assay to identify small molecule agonists of the glucocorticoid receptor (GR) signaling pathway (AID 720691; active = well fitted activation curve with a large enough effect in the signal ratio in the repeat runs, not every such curve was filed as active; the % refers to the signal ratio). In short, it runs like this:
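Reporter read-out: fluorescence intensity following 2 h room-temperature LiveBLAzer B/G FRET substrate loading. Prior step: GR-bla HeLa cells held 4 h, then treated 18 h at 37 C.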

The target is the same in experiment [16]. Briefly: qHTS assay to identify small molecule antagonists of the glucocorticoid receptor (GR) signaling pathway (AID 720692; active = well fitted inhibition curve with a large enough effect in the signal ratio in the repeat runs, not every such curve was filed as active; the % refers to the signal ratio). In short, it runs like this:
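Dexamethasone (5 nM final) stimulated a stably integrated GRE-beta-lactamase reporter in HeLa cells during 18 h co-incubation with compounds; signal was quantified as fluorescence intensity of B/G FRET substrate after 2 h.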

Experiment [17] can be described thus: qHTS assay for small molecule agonists of the p53 signaling pathway - cell viability (AID 651633; calls by dose curve;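 also: p53RE-bla HCT reporter cells with a stable beta-lactamase p53 reporter; series mostly up to about 83 µM; nearly all actives have a fitted effect of over 30% in size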). In short, it runs like this:
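Viability counter-read: CellTiter-Glo luminescence (30 min, room temperature) in the same p53RE-bla plates. These plates had been exposed to compounds for 16 h at 37 C.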

The nature of experiment [18]: qHTS assay for small molecule disruptors of the mitochondrial membrane potential - cell viability (AID 720634; calls by dose curve;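 also: human HepG2 liver cancer cells; series mostly up to about 83 µM; nearly all actives have a fitted effect of over 20% in size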). In short, it runs like this:
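Measuring cytotoxicity alongside mitochondrial potential, the screen quantified ATP by luminescence in HepG2 cells after 1 hr compound incubation and a 30 min room-temperature CellTiter-Glo step.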

The nature of experiment [19]: qHTS assay to test for compound auto fluorescence at 535 nm (green) in HepG2 cells (AID 720675).
% is scaled to controls: 0 for no effect and ±100 for the full control effect.

Chain of Glucocorticoid receptor (Homo sapiens) (P04150 whole entry, looked up): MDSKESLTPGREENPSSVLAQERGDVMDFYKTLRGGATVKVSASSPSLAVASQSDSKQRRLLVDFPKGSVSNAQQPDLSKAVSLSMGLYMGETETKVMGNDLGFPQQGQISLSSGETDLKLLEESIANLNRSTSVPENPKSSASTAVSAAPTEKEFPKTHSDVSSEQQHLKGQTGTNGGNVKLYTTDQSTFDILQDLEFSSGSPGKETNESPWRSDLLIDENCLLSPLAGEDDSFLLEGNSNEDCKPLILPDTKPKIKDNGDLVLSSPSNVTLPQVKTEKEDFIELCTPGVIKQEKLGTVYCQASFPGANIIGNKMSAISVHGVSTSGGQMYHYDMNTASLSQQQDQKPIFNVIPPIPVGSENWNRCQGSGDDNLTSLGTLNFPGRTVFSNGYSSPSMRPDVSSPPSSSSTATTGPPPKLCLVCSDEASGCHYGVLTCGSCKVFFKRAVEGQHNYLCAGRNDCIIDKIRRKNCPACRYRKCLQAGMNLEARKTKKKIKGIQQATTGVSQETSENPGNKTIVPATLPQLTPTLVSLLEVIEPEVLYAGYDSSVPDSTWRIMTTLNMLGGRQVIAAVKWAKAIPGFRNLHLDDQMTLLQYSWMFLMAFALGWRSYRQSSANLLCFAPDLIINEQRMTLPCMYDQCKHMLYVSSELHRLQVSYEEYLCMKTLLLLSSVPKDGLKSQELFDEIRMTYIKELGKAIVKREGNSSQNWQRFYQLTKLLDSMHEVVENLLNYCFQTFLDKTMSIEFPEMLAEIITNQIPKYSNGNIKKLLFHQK

In the case of `CC(C)OCCO`, the Potency entry in experiment [1], in [3] and in experiment [15] was “inactive” in each case. The compound was called inactive in experiment [2], in experiment [4], in experiment [5], in experiment [6], in experiment [7] and in experiment [8]. Also, the compound was classed as inactive in experiment [9], in experiment [10], in experiment [11], in experiment [12], in experiment [13] and in experiment [14]. In addition, the compound was classed as inactive in [16].
As for `C=CCCCCCCCCOC(C)=O`, the outcome in experiment [17], in [2], in experiment [18], in experiment [4], in experiment [19] and in [6] was inactive. In addition, the result in [7], in experiment [8], in experiment [9], in experiment [10], in experiment [11] and in experiment [12] was inactive. The compound was classed as inactive in [13] and in experiment [14]. In addition, the Potency result in experiment [3] was “inactive”.
Take `Cc1ccc(Br)cc1`: the compound was called inactive in [17], in [2], in experiment [18], in [4], in experiment [19] and in experiment [6]. In addition, the compound was called inactive in experiment [7], in [8], in experiment [9], in experiment [10], in experiment [11] and in [12]. Also, the call in [13], in experiment [14] and in experiment [16] was inactive.
`O=C1CC2(CCCC2)CC(=O)N1CCNCC1COc2ccccc2O1` (stereo not given): the Potency entry in [1] is “inactive”. Besides, the result in [18], in [4], in experiment [19], in [5], in [6] and in experiment [7] was inactive. For the same compound, the compound was classed as inactive in experiment [8], in [9], in [10], in [11], in experiment [12] and in [13]. Besides, in [14], the outcome was inactive.
Regarding `CC(=O)Nc1ccc(OCCOCCOc2ccc(NC(C)=O)cc2)cc1`, the result in experiment [17], in experiment [2], in experiment [18], in experiment [4], in [19] and in [5] was inactive. Further, the call in [6], in experiment [7], in [8], in experiment [9], in experiment [10] and in experiment [11] was inactive. For the same compound, the compound was classed as inactive in experiment [12] and in [14]. Also, the Potency result in experiment [3] was “inactive”.
In the case of `CN(C)c1ccncc1`, in experiment [3], the Potency entry was “inactive”. The outcome in experiment [4], in experiment [19], in experiment [5], in experiment [6], in experiment [7] and in [8] was inactive. For the same compound, the compound was classed as inactive in experiment [9], in experiment [10], in [11], in [12], in experiment [13] and in experiment [14].
Consider `CCCCCCCCCCCCCCBr`, for which the result in experiment [2], in [18], in experiment [4], in [19], in [5] and in experiment [6] was inactive. The compound was classed as inactive in [7], in [8], in [9], in experiment [10], in experiment [11] and in experiment [12]. The compound was called inactive in experiment [13], in [14] and in experiment [16]. In experiment [3], the Potency entry was “inactive”.
For the compound `O=S(=O)(O)c1cc(I)c(O)c2ncccc12`, the compound was classed as inactive in experiment [17], in [2], in [18], in experiment [4], in [5] and in experiment [6]. The call in experiment [7], in experiment [8], in experiment [9], in experiment [11], in experiment [12] and in [13] was inactive. Moreover, the compound was called inactive in experiment [14]. In addition, in [3], the Potency result is “inactive”.
Consider `CC(CC(=O)Cl)CC(C)(C)C` (stereo not given), for which the Potency entry in experiment [1] and in experiment [3] was “inactive” in each case. In addition, the compound was called inactive in [17], in experiment [4], in experiment [19], in [5], in experiment [6] and in experiment [7]. The outcome in [8], in experiment [9], in experiment [10], in [11], in experiment [12] and in [13] was inactive.
For the compound `BrCCOc1ccccc1`, the Potency entry in experiment [1] and in experiment [15] was “inactive” each time. Moreover, the call in experiment [2], in experiment [18], in experiment [4], in [19], in experiment [5] and in experiment [6] was inactive. Besides, the compound was classed as inactive in experiment [7], in experiment [8], in experiment [9], in experiment [10], in experiment [11] and in experiment [12]. Further, the compound was called inactive in [13], in experiment [14] and in experiment [16].
On to `COc1cc(NS(=O)(=O)c2ccc(N)cc2)ncn1`, for which the result in experiment [17], in experiment [18] and in [16] was inactive. For the same compound, in experiment [4], the fluorescence, relative to Rose Bengal is -0.434% [at 18.6 µM]. Besides, the fluorescence, % of fluorescein control in experiment [19] is 0.0032% [at 18.6 µM]; in experiment [13] it was 0.0114% [at 18.6 µM]. In addition, the fluorescence, % of fluorescent control is 0.185% [at 18.6 µM] in [6], 0.0083% [at 18.6 µM] in experiment [8], 0.0187% [at 18.6 µM] in experiment [12] and -0.0071% [at 18.6 µM] in experiment [14]. In [7], the fluorescence, % of fluorescein is 0.0387% [at 18.6 µM]. Besides, the activity change in experiment [9] is 0.0071% [at 18.6 µM]. In addition, in experiment [11], the fluorescence, % of Rose Bengal was 0.116% [at 18.6 µM]. The Potency entry in experiment [15] was “inactive”.
Take `CC(=O)c1ccc2ccc3ccccc3c2c1`: the result in experiment [17], in [2], in experiment [18], in [4], in experiment [5] and in experiment [6] was inactive. Besides, the compound was called inactive in [7], in experiment [8], in experiment [9], in [10], in experiment [11] and in experiment [12]. Besides, the compound was classed as inactive in experiment [13] and in [14]. Besides, the Potency in experiment [3] is 30.5 µM (active).
As for `C[C@H]1COc2c(C3(N)CC3)c(F)cc3c(=O)c(C(=O)O)cn1c23`, the outcome in experiment [17], in experiment [2], in experiment [18], in experiment [4], in experiment [19] and in [5] was inactive. In addition, the compound was called inactive in experiment [6], in experiment [7], in experiment [8], in [9], in experiment [10] and in experiment [11]. For the same compound, the compound was called inactive in experiment [12], in experiment [13], in experiment [14] and in experiment [16]. In addition, the Potency result in experiment [3] and in experiment [15] was “inactive” each time.
As for `CC(=O)OC/C=C(/C)CCC=C(C)C`, the outcome in [17], in experiment [2], in experiment [18], in experiment [4], in experiment [5] and in experiment [6] was inactive. The compound was called inactive in experiment [7], in experiment [8], in experiment [9], in experiment [10], in experiment [11] and in experiment [12]. Also, the compound was classed as inactive in [14] and in experiment [16]. For the same compound, in experiment [3], the Potency entry is “inactive”.
For `Cc1ccc(OC(=O)CC(C)C)cc1`, the compound was classed as inactive in experiment [17], in experiment [2], in experiment [18], in experiment [4], in [5] and in [6]. Moreover, the call in experiment [8], in [9], in experiment [10], in experiment [11], in experiment [12] and in experiment [13] was inactive. In addition, the Potency result in [3] and in experiment [15] was “inactive” in each case.
